The target of test [1] is Transcription factor E2F1 (Homo sapiens) (UniProt Q01094). The test is described as follows: ATG_E2F_CIS: Attagene CIS-FACTORIAL HepG2 Assay for human E2F Transcription Factor 1 (AID 2282935). As to conditions: HepG2 Attagene cis-reporter, E2F reporter RNA transcripts; actives raise or lower the signal. The essentials:
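Multiplexed cis-reporter assay: HepG2, transient transfection, 24 h dosing, mRNA quantitation by labeled RT-PCR and CE.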

Test [2] in a line: ATG_E_Box_CIS: Attagene CIS-FACTORIAL HepG2 Assay for human Enhancer Box (E-box) (AID 2282936). The note with it: HepG2 E-box cis-reporter transcription, actives raise or lower the signal. Summed up:
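Multiplexed CIS reporter system in transiently transfected HepG2 cells measures native transcription factor activity. Reporter RNA after 24 h exposure is profiled by RT-PCR-capillary electrophoresis.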

Test [3] in a line: ATG_M_61_CIS: Attagene CIS-FACTORIAL HepG2 Assay for M61 Transcription Factor (Internal Marker) (AID 2282937). As to conditions: HepG2 Attagene CIS-FACTORIAL M61 internal marker reporter; actives raise or lower the signal. Summed up:
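Readout is reporter mRNA by RT-PCR, fluorescent primer extension and capillary electrophoresis, with gain or loss fitted relative to DMSO. Transfected HepG2 cells carrying endogenous-TF-driven cis reporters were exposed to chemicals for 24 hours.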

A short description of test [4]: ATG_EGR_CIS: Attagene CIS-FACTORIAL HepG2 Assay for human Early Growth Response 1 (EGR1) (AID 2282938). The note with it: HepG2 Attagene CIS-FACTORIAL EGR reporter mRNA; actives raise or lower the signal. Summed up:
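After 24 h compound exposure, RNA from reporter-transfected HepG2 cells was reverse-transcribed, PCR-amplified, fluorescently labelled and resolved by capillary electrophoresis. EGR1 reporter transcript changes, up or down, were fitted against DMSO, reflecting endogenous transcription-factor activity.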

The nature of test [5]: ATG_M_19_CIS: Attagene CIS-FACTORIAL HepG2 Assay for M19 Transcription Factor (Internal Marker) (AID 2282939). The note with it: HepG2 Attagene CIS-FACTORIAL M19 internal marker reporter; actives raise or lower the signal. Summed up: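 Readout: fluorescent reporter-transcript fragments by capillary electrophoresis after RT-PCR. Human HepG2 liver cells carried transfected MRTU constructs reporting endogenous transcription-factor activity; exposure 24 h. Gain or loss of signal fitted relative to DMSO.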

Test [6] can be described thus: ATG_ERE_CIS: Attagene CIS-FACTORIAL HepG2 Assay for Estrogen Response Element (ERE) (AID 2282940). As to conditions: HepG2 ERE cis-reporter, Attagene RNA transcript; actives raise or lower the signal. Summed up: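 Readout: reporter mRNA induction by RT-PCR, FAM-labelled primer extension, HpaI digestion and capillary electrophoresis, 24 h after dosing transfected HepG2 cells. Endogenous transcription factors act on cis-element-regulated reporters. Gain or loss fitted against DMSO.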

A short description of test [7]: ATG_Ets_CIS: Attagene CIS-FACTORIAL HepG2 Assay for human Erythroblast Transformation Specific (ETS) (AID 2282941). The note with it: HepG2 ETS cis-reporter transcription, actives raise or lower the signal. The essentials: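 HepG2 cells transiently transfected with cis-promoter reporter transcription units were dosed for 24 h; reporter mRNA was measured by RT-PCR, 6-FAM primer extension, HpaI digestion and capillary electrophoresis, with bidirectional fitting against DMSO baseline.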

Test [8] deals with Hepatocyte nuclear factor 3-beta (Homo sapiens) (UniProt Q9Y261). The test is described as follows: ATG_FoxA2_CIS: Attagene CIS-FACTORIAL HepG2 Assay for human Forkhead box A2 (FOXA2) (AID 2282942). As to conditions: HepG2 cis-reporter transcription factor activity, 24 h; actives raise or lower the signal. The essentials: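 Endogenous transcription factor activity is captured via cis-element-driven reporter transcripts in transfected HepG2. Total RNA taken at 24 h post-dosing; labelled RT-PCR products resolved by capillary electrophoresis. Gain or loss fitted versus DMSO.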

Test [9] can be described thus: ATG_FoxO_CIS: Attagene CIS-FACTORIAL HepG2 Assay for human Forkhead box O (FoxO) (AID 2282943). As to conditions: HepG2 Attagene cis-reporter, FoxO element, mRNA; actives raise or lower the signal. The essentials:
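Values reflect reporter mRNA induction or loss in HepG2 cells 24 h post-dosing, fitted bidirectionally with DMSO as negative control and baseline. Detection used RT-PCR and fluorescence capillary electrophoresis.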

Test [10] in a line: ATG_GATA_CIS: Attagene CIS-FACTORIAL HepG2 Assay for human GATA Binding Protein (AID 2282944). As to conditions: HepG2 GATA cis-element reporter, Attagene multiplex mRNA; actives raise or lower the signal. Summed up: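 Read-out: fluorescent reporter mRNA fragments resolved by capillary electrophoresis after RT-PCR. Human liver HepG2 cells carried transiently transfected cis-regulated reporter constructs; chemicals incubated 24 h; gain or loss of signal fitted relative to DMSO.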

Test [11] in a line: ATG_GLI_CIS: Attagene CIS-FACTORIAL HepG2 Assay for human Zinc Finger Protein GLI1 (AID 2282945). The note with it: HepG2, Attagene cis-factorial reporter mRNA, GLI element; actives raise or lower the signal. Summed up: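 HepG2 cells transiently transfected with cis-promoter multiplexed reporter units report endogenous transcription factor activity. After 24 h chemical exposure, reporter mRNA was quantified by RT-PCR, 6-FAM labelling, HpaI digestion and capillary electrophoresis, with bidirectional fitting against DMSO.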

Test [12] can be described thus: ATG_GRE_CIS: Attagene CIS-FACTORIAL HepG2 Assay for human Glucocorticoid Response Elements (GRE) (AID 2282947). As to conditions: HepG2 GRE cis-reporter, Attagene multiplex mRNA; actives raise or lower the signal. The essentials:
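Following 24 h chemical exposure of transiently transfected HepG2 cells, total RNA was reverse-transcribed and reporter cDNA amplified, fluorescently labelled and sized by capillary electrophoresis. Signal gain or loss was fitted relative to DMSO vehicle.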

Test [13] is described as follows: ATG_ISRE_CIS: Attagene CIS-FACTORIAL HepG2 Assay for human Interferon Regulatory Factor 1 (IRF1) binding to an Interferon-Stimulated Response Element (ISRE) (AID 2282948). As to conditions: HepG2 ISRE cis-reporter (Attagene), mRNA transcription readout; actives raise or lower the signal. Summed up:
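HepG2 cells transiently transfected with multiplexed cis-promoter reporter units; after 24 h compound exposure, reporter mRNA quantified by RT-PCR, FAM labelling, HpaI digestion and capillary electrophoresis. Bidirectional fit versus DMSO baseline.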

Test [14] can be described thus: ATG_M_32_CIS: Attagene CIS-FACTORIAL HepG2 Assay for M32 Transcription Factor (Internal Marker) (AID 2282949).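 Further: background control marker of the multiplexed CIS panel rather than a real target.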 As to conditions: HepG2 Attagene cis-factorial M32 reporter, mRNA; actives raise or lower the signal. Summed up: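 Fluorescent capillary electrophoresis peaks of HpaI-digested, FAM-labelled RT-PCR reporter products give the signal. Source: transiently transfected human liver HepG2 cells, 24 h after chemical dosing; bidirectional fitting against DMSO.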

A short description of test [15]: ATG_M_06_CIS: Attagene CIS-FACTORIAL HepG2 Assay for M06 Transcription Factor (Internal Marker) (AID 2282950). As to conditions: HepG2 Attagene CIS-FACTORIAL M06 internal marker reporter; actives raise or lower the signal. The essentials:
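Terse: HepG2, transient MRTU transfection (FuGene 6), 24 h dosing; total RNA, oligo(dT) RT, PCR, FAM label, HpaI cut, capillary electrophoresis; bidirectional fit vs DMSO baseline; background-control endpoint.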

For test [16], the target named is Hypoxia-inducible factor 1-alpha (Homo sapiens) (UniProt Q16665). Briefly: ATG_HIF1a_CIS: Attagene CIS-FACTORIAL HepG2 Assay for human Hypoxia Inducible Factor 1 (HIF1A) (AID 2282951). The note with it: HepG2 Attagene cis-factorial HIF1a reporter transcription; actives raise or lower the signal. Summed up: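 Activity is fitted in both directions relative to DMSO. Reporter transcripts are read by RT-PCR, fluorescent primer extension and capillary electrophoresis after 24 h chemical treatment. The cells are HepG2 carrying transiently transfected cis-element-driven reporter units responding to endogenous factors.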

Test [17] addresses Hepatocyte nuclear factor 6 (Homo sapiens) (UniProt Q9UBC0). The test is described as follows: ATG_HNF6_CIS: Attagene CIS-FACTORIAL HepG2 Assay for human Hepatocyte Nuclear Factor 6 (HNF6) (AID 2282952). As to conditions: HepG2 Attagene cis-factorial HNF6 reporter transcription; actives raise or lower the signal. Summed up:
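Reporter mRNA induction or loss in HepG2 after 24 h exposure; transient cis-MRTU transfection; fragments quantified by capillary electrophoresis; bidirectional analysis, DMSO as negative control.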

The target of test [18] is Heat shock factor protein 1 (Homo sapiens) (UniProt Q00613). The test is described as follows: ATG_HSE_CIS: Attagene CIS-FACTORIAL HepG2 Assay for human Heat Shock Transcription Factor 1 (HSE) (AID 2282953). As to conditions: HepG2 HSE cis-reporter, Attagene RNA transcription; actives raise or lower the signal. Summed up:
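Read-out: fluorescence of reporter-specific RT-PCR fragments separated by capillary electrophoresis. HepG2 carrying transfected cis-element reporter units; 24 h dosing; activity fitted in both directions relative to DMSO baseline.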

The nature of test [19]: ATG_MRE_CIS: Attagene CIS-FACTORIAL HepG2 Assay for human Metal Responsive Element (MRE) (AID 2282954). The note with it: HepG2 MRE cis-reporter transcription, Attagene multiplex; actives raise or lower the signal. Summed up: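 Step one: transfect HepG2 with cis-regulated reporter units. Step two: dose 24 h. Step three: isolate RNA, RT-PCR, 6-FAM label, HpaI digest, capillary electrophoresis. Fit bidirectionally to DMSO.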

The target of test [20] is Bile acid receptor (Homo sapiens) (UniProt Q96RI1). Briefly: ATG_IR1_CIS: Attagene CIS-FACTORIAL HepG2 Assay for human Nuclear Receptor Subfamily 1 Group H Member 4 (NR1H4), IR1 submotif (AID 2282946). As to conditions: IR1 reporter transcription, actives raise or lower the signal. Summed up:
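Transient MRTU transfection, HepG2; 24 h dosing; RNA → RT-PCR → 6-FAM primer extension → HpaI digest → capillary electrophoresis fluorescence. Gain/loss of signal fitted relative to DMSO.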

Activity calls are given as the source filed them. How the source made its calls: active means hit-call score of the fitted dose curve at least 0.9, where 1 is the maximum; inactive means score below 0.9.

Chain of Hepatocyte nuclear factor 6 (Homo sapiens) (Q9UBC0 whole entry, looked up, the tested form may be a part): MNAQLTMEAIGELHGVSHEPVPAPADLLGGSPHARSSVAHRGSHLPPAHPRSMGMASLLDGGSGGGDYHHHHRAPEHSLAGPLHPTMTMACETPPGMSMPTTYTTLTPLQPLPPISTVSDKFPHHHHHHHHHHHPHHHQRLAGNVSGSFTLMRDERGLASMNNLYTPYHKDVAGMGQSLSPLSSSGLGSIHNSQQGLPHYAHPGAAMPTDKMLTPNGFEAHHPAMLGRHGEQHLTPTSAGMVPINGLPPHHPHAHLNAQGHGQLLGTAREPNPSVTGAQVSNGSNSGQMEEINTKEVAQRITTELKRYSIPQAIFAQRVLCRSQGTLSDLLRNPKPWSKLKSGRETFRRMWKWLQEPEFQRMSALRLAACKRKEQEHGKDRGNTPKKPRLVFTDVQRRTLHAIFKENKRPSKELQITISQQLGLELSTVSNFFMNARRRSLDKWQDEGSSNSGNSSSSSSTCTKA
Chain of Hypoxia-inducible factor 1-alpha (Homo sapiens) (Q16665 whole entry, looked up): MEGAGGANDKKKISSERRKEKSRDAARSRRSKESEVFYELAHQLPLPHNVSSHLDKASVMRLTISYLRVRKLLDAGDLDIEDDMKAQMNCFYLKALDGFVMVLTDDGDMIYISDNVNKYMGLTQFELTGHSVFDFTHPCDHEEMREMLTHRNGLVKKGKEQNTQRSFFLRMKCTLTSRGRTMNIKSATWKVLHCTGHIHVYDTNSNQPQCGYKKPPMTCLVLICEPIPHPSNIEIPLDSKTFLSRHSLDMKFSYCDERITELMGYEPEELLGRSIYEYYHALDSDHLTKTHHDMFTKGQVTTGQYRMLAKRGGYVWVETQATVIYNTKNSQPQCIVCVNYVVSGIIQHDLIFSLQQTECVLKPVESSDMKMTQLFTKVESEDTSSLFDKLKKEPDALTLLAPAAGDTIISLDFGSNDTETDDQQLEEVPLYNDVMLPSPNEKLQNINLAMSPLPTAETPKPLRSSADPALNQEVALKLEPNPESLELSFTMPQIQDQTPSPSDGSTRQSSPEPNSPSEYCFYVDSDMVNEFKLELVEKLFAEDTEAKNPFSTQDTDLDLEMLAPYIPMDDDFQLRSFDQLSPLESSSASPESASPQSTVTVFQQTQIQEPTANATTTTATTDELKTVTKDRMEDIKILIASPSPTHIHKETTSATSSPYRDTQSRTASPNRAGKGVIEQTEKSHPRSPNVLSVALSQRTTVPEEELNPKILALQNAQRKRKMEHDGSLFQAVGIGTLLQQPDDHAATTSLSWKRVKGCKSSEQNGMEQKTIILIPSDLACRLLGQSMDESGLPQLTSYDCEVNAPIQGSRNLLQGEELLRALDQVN
Chain of Hepatocyte nuclear factor 3-beta (Homo sapiens) (Q9Y261 whole entry, looked up): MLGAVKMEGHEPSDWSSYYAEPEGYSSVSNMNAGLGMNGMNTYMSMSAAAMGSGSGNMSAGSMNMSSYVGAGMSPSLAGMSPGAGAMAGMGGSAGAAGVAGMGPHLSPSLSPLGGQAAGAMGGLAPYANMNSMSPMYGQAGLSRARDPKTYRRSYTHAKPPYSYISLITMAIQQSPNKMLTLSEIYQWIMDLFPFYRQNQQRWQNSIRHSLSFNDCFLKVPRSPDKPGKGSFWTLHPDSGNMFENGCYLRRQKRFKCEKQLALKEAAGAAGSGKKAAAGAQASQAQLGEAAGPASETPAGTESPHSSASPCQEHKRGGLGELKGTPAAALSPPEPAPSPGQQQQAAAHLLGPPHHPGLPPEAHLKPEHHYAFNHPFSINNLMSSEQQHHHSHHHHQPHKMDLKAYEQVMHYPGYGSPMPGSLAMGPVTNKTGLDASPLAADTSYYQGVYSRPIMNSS
Chain of Transcription factor E2F1 (Homo sapiens) (Q01094 whole entry, looked up): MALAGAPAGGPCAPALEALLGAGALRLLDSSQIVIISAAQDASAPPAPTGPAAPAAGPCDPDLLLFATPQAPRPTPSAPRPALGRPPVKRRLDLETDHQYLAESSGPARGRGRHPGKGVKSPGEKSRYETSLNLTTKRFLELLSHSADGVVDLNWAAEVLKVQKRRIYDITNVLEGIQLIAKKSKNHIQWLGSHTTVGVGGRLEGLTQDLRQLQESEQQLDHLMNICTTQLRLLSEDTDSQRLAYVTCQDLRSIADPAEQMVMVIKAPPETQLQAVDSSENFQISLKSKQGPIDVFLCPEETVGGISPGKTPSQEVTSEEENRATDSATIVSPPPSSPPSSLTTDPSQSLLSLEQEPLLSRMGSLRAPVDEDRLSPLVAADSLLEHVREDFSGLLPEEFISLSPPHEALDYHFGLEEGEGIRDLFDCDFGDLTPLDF
Chain of Heat shock factor protein 1 (Homo sapiens) (Q00613 whole entry, looked up, the tested form may be a part): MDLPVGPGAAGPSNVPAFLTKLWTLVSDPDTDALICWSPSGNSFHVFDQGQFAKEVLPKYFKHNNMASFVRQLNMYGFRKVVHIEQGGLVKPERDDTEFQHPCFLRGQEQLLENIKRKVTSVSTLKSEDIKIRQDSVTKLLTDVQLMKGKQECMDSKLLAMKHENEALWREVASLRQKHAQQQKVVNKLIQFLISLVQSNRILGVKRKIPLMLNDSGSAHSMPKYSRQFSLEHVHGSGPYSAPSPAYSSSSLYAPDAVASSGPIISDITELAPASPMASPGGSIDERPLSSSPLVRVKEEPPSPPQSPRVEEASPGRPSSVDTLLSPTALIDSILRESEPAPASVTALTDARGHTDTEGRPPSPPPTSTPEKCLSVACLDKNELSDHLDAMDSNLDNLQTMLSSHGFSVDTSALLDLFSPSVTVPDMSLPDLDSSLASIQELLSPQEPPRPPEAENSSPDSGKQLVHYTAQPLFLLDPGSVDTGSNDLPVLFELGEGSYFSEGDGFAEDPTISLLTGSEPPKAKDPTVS
Chain of Bile acid receptor (Homo sapiens) (Q96RI1 whole entry, looked up): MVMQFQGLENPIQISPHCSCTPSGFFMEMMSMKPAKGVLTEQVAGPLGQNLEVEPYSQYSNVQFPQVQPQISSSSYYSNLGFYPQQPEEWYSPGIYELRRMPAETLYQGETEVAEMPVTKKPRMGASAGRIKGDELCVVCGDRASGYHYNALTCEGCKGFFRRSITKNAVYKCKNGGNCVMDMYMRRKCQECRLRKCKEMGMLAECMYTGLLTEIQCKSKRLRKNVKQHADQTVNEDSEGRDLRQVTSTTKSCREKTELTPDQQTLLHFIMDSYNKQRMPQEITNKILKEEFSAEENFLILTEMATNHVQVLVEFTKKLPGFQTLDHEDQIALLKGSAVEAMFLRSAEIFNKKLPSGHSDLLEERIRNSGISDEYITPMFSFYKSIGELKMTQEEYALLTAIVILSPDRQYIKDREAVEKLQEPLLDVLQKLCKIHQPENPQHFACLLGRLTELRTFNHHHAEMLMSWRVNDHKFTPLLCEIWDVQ

For `C1CCC(SSC2CCCCC2)CC1`, the result in test [1], in test [2], in test [3], in test [4], in [5] and in [7] was inactive. In addition, the result in test [8], in test [9], in test [10], in test [11], in test [12] and in test [13] was inactive. Also, the compound was classed as inactive in test [14], in test [15], in [16], in test [17], in test [18] and in test [19]. Also, the AC50 in [6] was 56.7 µM (active).

`O=C(OCCCCCOC(=O)c1ccccc1)c1ccccc1`: the outcome in test [1], in test [2], in test [3], in test [4], in [5] and in test [6] was inactive. Moreover, the outcome in test [7], in test [8], in [9], in [10], in [11] and in test [12] was inactive. For the same compound, the compound was called inactive in [13], in [14], in test [15], in test [17], in test [18] and in test [19]. The half-maximal activity concentration (AC50) in test [16] is 26.3 µM (active).

Regarding `Cc1oc(-c2ccccc2)nc1CCOc1cccc2c1ccn2CCC(=O)O`, the result in test [1], in test [2], in test [3], in [4], in test [5] and in test [7] was inactive. Besides, the outcome in test [9], in test [10], in test [11], in test [12], in test [13] and in [14] was inactive. Also, the compound was called inactive in [15], in [16], in test [17], in [18] and in [19]. In test [8], the concentration at half-maximal activity (AC50) was 1.86 µM (active).

In the case of `Nc1nc(N)c2nc(CNc3ccc(C(=O)N[C@@H](CCC(=O)O)C(=O)O)cc3)cnc2n1`, the outcome in [1], in [2], in test [3], in [4], in test [5] and in test [7] was inactive. For the same compound, the call in test [8], in test [9], in [10], in [11], in test [20] and in test [12] was inactive. The call in test [13], in test [14], in test [15], in test [17], in [18] and in test [19] was inactive.

Source of the values: PubChem BioAssay (EPA / NIEHS).
